Consider 4 compounds from PubChem BioAssay (EPA / NIEHS).

In general, AC50 refers to the concentration giving half of the maximal activity seen.

Read-out in test [1]: Tumor necrosis factor receptor superfamily member 6 (Homo sapiens) (UniProt P25445)
The test is described as follows: LTEA_HepaRG_FAS: Life Technologies and Expression Analysis (LTEA) Assay for Fas cell surface death receptor (FAS) using HepaRG (AID 2283447). Particulars: mRNA level, 48 h; actives raise or lower the signal. An outline of the steps: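 FAS transcript level was measured by TaqMan qRT-PCR against three housekeeping genes after 48 h chemical exposure. Cells were HepaRG, 0.5% DMSO vehicle, with a top concentration of 100 uM and half-log dilutions over eight points, in duplicate.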

Read-out in test [2]: Fatty acid synthase (Homo sapiens) (UniProt P49327)
The test is described as follows: LTEA_HepaRG_FASN: Life Technologies and Expression Analysis (LTEA) Assay for Fatty Acid Synthase (FASN) using HepaRG (AID 2283448). Particulars: mRNA level, 48 h; actives raise or lower the signal. The gist of the method: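 In human HepaRG cultures, 48 h chemical exposure (up to 100 uM, 0.5% DMSO) preceded TaqMan qRT-PCR of FASN.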

Read-out in test [3]: Cyclin Dependent Kinase Inhibitor 1A (CDKN1A), CDKN1A (gene 1026)
The test is described as follows: LTEA_HepaRG_CDKN1A: Life Technologies and Expression Analysis (LTEA) Assay for Cyclin Dependent Kinase Inhibitor 1A (CDKN1A) using HepaRG (AID 2283450). As to conditions: mRNA level, 48 h; actives raise or lower the signal. An outline of the steps: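 Differentiated HepaRG cells in serum-free induction medium, exposed 48 h in duplicate to eight half-log concentrations up to 100 uM in 0.5% DMSO. mRNA measured by TaqMan qRT-PCR, normalized to ACTB, GAPDH, POLR2A; bidirectional fit versus DMSO.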

Read-out in test [4]: Cyclin D1 (CCND1), CCND1 (gene 595)
The test is described as follows: LTEA_HepaRG_CCND1: Life Technologies and Expression Analysis (LTEA) Assay for Cyclin D1 (CCND1) using HepaRG (AID 2283451).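 For AC50: TaqMan qRT-PCR transcript level normalised to ACTB GAPDH and POLR2A housekeeping genes.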 As to conditions: mRNA level, 48 h; actives raise or lower the signal. The gist of the method: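 Differentiated HepaRG cells exposed 48 h in serum-free induction medium to eight half-log concentrations from 100 uM top, 0.5% DMSO, duplicates. CCND1 mRNA measured by Fluidigm TaqMan qRT-PCR, normalised to ACTB, GAPDH, POLR2A; bidirectional fit.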

Read-out in test [5]: catalase (CAT), CAT (gene 847)
The test is described as follows: LTEA_HepaRG_CAT: Life Technologies and Expression Analysis (LTEA) Assay for catalase (CAT) using HepaRG (AID 2283452). Particulars: mRNA level, 48 h; actives raise or lower the signal. An outline of the steps:
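Expression of CAT was quantified by TaqMan qRT-PCR with ACTB/GAPDH/POLR2A normalization after 48 h chemical exposure of HepaRG. Eight-point half-log series, top 100 uM, in 0.5% DMSO; gain or loss fitted against vehicle.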

Read-out in test [6]: flavin-containing dimethylaniline monooxygenases 3 (FMO3), FMO3 (gene 2328)
The test is described as follows: LTEA_HepaRG_FMO3: Life Technologies and Expression Analysis (LTEA) Assay for flavin-containing dimethylaniline monooxygenases 3 (FMO3) using HepaRG (AID 2283453). Particulars: mRNA level, 48 h; actives raise or lower the signal. An outline of the steps: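 Eight-point concentration-response in serum-free HepaRG cultures (top 100 uM, 0.5% DMSO, 48 h). Read-out: FMO3 mRNA level normalized to three endogenous control genes, fitted bidirectionally versus vehicle.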

Read-out in test [7]: Cytochrome P450 (CYP1A1), CYP1A1 (gene 1543)
The test is described as follows: LTEA_HepaRG_CYP1A1: Life Technologies and Expression Analysis (LTEA) Assay for Cytochrome P450 (CYP1A1) using HepaRG (AID 2283454). Particulars: mRNA level, 48 h; actives raise or lower the signal. An outline of the steps: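 Differentiated human HepaRG cells, after 48 h plating, exposed in duplicate for 48 h in serum-free induction medium to 8 half-log concentrations up to 100 uM in 0.5% DMSO. CYP1A1 mRNA by qRT-PCR, normalized to ACTB/GAPDH/POLR2A; bidirectional fit versus DMSO.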

Read-out in test [8]: Forkhead box O1 (FOXO1), FOXO1 (gene 2308)
The test is described as follows: LTEA_HepaRG_FOXO1: Life Technologies and Expression Analysis (LTEA) Assay for Forkhead box O1 (FOXO1) using HepaRG (AID 2283456). Particulars: mRNA level, 48 h; actives raise or lower the signal. The gist of the method:
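FOXO1 transcript quantified by qRT-PCR after 48 h chemical exposure (top 100 uM, half-log steps, 0.5% DMSO) of HepaRG cells, housekeeping-normalized (ACTB/GAPDH/POLR2A). Changes fitted in both directions relative to vehicle.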

The nature of test [9]: CEETOX_H295R_TESTO: CeeTox H295R High-throughput Steroidogenesis Assay for Testosterone (TESTO) (AID 2283457). As to conditions: actives raise or lower the signal. The gist of the method: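 H295R adrenal cells, passage ≤10, exposed to chemicals for 48 h. Testosterone in medium measured by MTBE extraction and HPLC-MS/MS against a 7-point standard curve. Bidirectional fit versus DMSO; MTT viability checked in the same wells.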

Read-out in test [10]: growth arrest and DNA damage 45 (GADD45A), GADD45A (gene 1647)
The test is described as follows: LTEA_HepaRG_GADD45A: Life Technologies and Expression Analysis (LTEA) Assay for growth arrest and DNA damage 45 (GADD45A) using HepaRG (AID 2283458). Particulars: mRNA level, 48 h; actives raise or lower the signal. An outline of the steps:
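Eight-point concentration-response in HepaRG cells: 48 h chemical exposure, 0.5% DMSO vehicle, top dose 100 uM. Normalized qRT-PCR mRNA readout with bidirectional fitting relative to DMSO.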

Read-out in test [11]: Forkhead box O3 (FOXO3), FOXO3 (gene 2309)
The test is described as follows: LTEA_HepaRG_FOXO3: Life Technologies and Expression Analysis (LTEA) Assay for Forkhead box O3 (FOXO3) using HepaRG (AID 2283459). Particulars: mRNA level, 48 h; actives raise or lower the signal. The gist of the method:
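FOXO3 transcript measured by qRT-PCR (normalized to ACTB, GAPDH, POLR2A) after 48 h exposure of HepaRG cells in serum-free induction medium. Duplicates, eight half-log concentrations up to 100 uM, 0.5% DMSO; gain or loss fitted against DMSO.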

Read-out in test [12]: ABC Transporter (ABCB1), ABCB1 (gene 5243)
The test is described as follows: LTEA_HepaRG_ABCB1: Life Technologies and Expression Analysis (LTEA) Assay for ABC Transporter (ABCB1) using HepaRG (AID 2283460). As to conditions: mRNA level, 48 h; actives raise or lower the signal. The gist of the method: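 ABCB1 transcript level measured by TaqMan qRT-PCR against three housekeeping genes after 48 h chemical exposure of differentiated HepaRG cells. Top concentration 100 uM, half-log steps, eight points, 0.5% DMSO vehicle; bidirectional fit relative to DMSO.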

Read-out in test [13]: growth arrest and DNA damage 45 (GADD45B), GADD45B (gene 4616)
The test is described as follows: LTEA_HepaRG_GADD45B: Life Technologies and Expression Analysis (LTEA) Assay for growth arrest and DNA damage 45 (GADD45B) using HepaRG (AID 2283461). Particulars: mRNA level, 48 h; actives raise or lower the signal. The gist of the method: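 Differentiated human HepaRG cells in serum-free induction medium exposed 48 h in duplicate to eight concentrations, top 100 uM, half-log steps, 0.5% DMSO. GADD45B mRNA by TaqMan qRT-PCR, normalized to ACTB, GAPDH, POLR2A; bidirectional fit versus DMSO.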

Read-out in test [14]: ABC Transporter (ABCC3), ABCC3 (gene 8714)
The test is described as follows: LTEA_HepaRG_ABCC3: Life Technologies and Expression Analysis (LTEA) Assay for ABC Transporter (ABCC3) using HepaRG (AID 2283462). Particulars: mRNA level, 48 h; actives raise or lower the signal. An outline of the steps:
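Differentiated human HepaRG cells exposed 48 h in serum-free induction medium, 0.5% DMSO vehicle, 8-point half-log series to 100 uM in duplicate. ABCC3 mRNA by qRT-PCR, normalised to ACTB, GAPDH, POLR2A; bidirectional fit vs DMSO.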

Read-out in test [15]: Broad substrate specificity ATP-binding cassette transporter ABCG2 (Homo sapiens) (UniProt Q9UNQ0)
The test is described as follows: LTEA_HepaRG_ABCG2: Life Technologies and Expression Analysis (LTEA) Assay for ABC Transporter (ABCG2) using HepaRG (AID 2283465). Particulars: mRNA level, 48 h; actives raise or lower the signal. An outline of the steps: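 ABCG2 transcript was quantified by TaqMan qRT-PCR against three housekeeping genes in HepaRG cells. Cells were treated in duplicate for 48 h across an 8-point half-log series up to 100 uM, with 0.5% DMSO vehicle. Gain or loss versus DMSO was fit.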

Read-out in test [16]: ATP-citrate lyase (ACLY), ACLY (gene 47)
The test is described as follows: LTEA_HepaRG_ACLY: Life Technologies and Expression Analysis (LTEA) Assay for ATP-citrate lyase (ACLY) using HepaRG (AID 2283466). Particulars: mRNA level, 48 h; actives raise or lower the signal. The gist of the method:
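ACLY mRNA quantified by qRT-PCR on Fluidigm arrays against three housekeeping genes, after 48 h chemical treatment of HepaRG cells (top concentration 100 uM, half-log steps, 0.5% DMSO vehicle). Up- or down-regulation fitted relative to DMSO.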

Read-out in test [17]: ABC Transporter (ABCC2), ABCC2 (gene 1244)
The test is described as follows: LTEA_HepaRG_ABCC2: Life Technologies and Expression Analysis (LTEA) Assay for ABC Transporter (ABCC2) using HepaRG (AID 2283464). Particulars: mRNA level, 48 h; actives raise or lower the signal. The gist of the method: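 Differentiated HepaRG cells in serum-free induction medium exposed 48 h to eight half-log concentrations up to 100 uM, 0.5% DMSO, in duplicate. ABCC2 mRNA measured by qRT-PCR (TaqMan, Fluidigm), normalized to ACTB, GAPDH and POLR2A. Fitted in both directions against DMSO.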

Read-out in test [18]: CFLAR gene, CFLAR (gene 8837)
The test is described as follows: LTEA_HepaRG_CFLAR: Life Technologies and Expression Analysis (LTEA) Assay for CFLAR gene using HepaRG (AID 2283455). As to conditions: mRNA level, 48 h; actives raise or lower the signal. An outline of the steps: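 Transcript level by qRT-PCR (normalized to ACTB, GAPDH and POLR2A) after 48 h chemical exposure of HepaRG cells, top concentration 100 uM with half-log steps, 0.5% DMSO vehicle, duplicates; fitted bidirectionally against DMSO baseline.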

Structures are written as SMILES. Active and inactive are the calls of the source. Rule for the calls: active = hit-call score of the fitted dose curve at least 0.9, where 1 is the maximum; inactive = score below 0.9.

Broad substrate specificity ATP-binding cassette transporter ABCG2 (Homo sapiens), sequence (Q9UNQ0 whole entry, looked up): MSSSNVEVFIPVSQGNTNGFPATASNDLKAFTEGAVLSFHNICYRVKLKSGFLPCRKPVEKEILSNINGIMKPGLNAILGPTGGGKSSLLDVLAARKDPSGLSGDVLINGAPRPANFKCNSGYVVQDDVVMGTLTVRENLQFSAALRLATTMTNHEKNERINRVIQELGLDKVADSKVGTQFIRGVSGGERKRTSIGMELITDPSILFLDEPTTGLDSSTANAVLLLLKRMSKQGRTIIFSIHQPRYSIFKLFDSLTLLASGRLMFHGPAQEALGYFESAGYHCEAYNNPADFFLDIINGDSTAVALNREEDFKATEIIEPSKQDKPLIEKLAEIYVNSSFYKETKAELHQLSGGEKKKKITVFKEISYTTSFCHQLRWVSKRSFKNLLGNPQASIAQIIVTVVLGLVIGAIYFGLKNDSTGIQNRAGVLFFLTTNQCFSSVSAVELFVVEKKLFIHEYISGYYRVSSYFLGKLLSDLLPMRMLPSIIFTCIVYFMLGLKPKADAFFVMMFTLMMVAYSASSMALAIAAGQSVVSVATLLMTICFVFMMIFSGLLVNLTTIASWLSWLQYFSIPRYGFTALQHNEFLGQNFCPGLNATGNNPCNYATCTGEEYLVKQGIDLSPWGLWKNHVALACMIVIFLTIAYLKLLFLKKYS
Fatty acid synthase (Homo sapiens), sequence (P49327 whole entry, looked up): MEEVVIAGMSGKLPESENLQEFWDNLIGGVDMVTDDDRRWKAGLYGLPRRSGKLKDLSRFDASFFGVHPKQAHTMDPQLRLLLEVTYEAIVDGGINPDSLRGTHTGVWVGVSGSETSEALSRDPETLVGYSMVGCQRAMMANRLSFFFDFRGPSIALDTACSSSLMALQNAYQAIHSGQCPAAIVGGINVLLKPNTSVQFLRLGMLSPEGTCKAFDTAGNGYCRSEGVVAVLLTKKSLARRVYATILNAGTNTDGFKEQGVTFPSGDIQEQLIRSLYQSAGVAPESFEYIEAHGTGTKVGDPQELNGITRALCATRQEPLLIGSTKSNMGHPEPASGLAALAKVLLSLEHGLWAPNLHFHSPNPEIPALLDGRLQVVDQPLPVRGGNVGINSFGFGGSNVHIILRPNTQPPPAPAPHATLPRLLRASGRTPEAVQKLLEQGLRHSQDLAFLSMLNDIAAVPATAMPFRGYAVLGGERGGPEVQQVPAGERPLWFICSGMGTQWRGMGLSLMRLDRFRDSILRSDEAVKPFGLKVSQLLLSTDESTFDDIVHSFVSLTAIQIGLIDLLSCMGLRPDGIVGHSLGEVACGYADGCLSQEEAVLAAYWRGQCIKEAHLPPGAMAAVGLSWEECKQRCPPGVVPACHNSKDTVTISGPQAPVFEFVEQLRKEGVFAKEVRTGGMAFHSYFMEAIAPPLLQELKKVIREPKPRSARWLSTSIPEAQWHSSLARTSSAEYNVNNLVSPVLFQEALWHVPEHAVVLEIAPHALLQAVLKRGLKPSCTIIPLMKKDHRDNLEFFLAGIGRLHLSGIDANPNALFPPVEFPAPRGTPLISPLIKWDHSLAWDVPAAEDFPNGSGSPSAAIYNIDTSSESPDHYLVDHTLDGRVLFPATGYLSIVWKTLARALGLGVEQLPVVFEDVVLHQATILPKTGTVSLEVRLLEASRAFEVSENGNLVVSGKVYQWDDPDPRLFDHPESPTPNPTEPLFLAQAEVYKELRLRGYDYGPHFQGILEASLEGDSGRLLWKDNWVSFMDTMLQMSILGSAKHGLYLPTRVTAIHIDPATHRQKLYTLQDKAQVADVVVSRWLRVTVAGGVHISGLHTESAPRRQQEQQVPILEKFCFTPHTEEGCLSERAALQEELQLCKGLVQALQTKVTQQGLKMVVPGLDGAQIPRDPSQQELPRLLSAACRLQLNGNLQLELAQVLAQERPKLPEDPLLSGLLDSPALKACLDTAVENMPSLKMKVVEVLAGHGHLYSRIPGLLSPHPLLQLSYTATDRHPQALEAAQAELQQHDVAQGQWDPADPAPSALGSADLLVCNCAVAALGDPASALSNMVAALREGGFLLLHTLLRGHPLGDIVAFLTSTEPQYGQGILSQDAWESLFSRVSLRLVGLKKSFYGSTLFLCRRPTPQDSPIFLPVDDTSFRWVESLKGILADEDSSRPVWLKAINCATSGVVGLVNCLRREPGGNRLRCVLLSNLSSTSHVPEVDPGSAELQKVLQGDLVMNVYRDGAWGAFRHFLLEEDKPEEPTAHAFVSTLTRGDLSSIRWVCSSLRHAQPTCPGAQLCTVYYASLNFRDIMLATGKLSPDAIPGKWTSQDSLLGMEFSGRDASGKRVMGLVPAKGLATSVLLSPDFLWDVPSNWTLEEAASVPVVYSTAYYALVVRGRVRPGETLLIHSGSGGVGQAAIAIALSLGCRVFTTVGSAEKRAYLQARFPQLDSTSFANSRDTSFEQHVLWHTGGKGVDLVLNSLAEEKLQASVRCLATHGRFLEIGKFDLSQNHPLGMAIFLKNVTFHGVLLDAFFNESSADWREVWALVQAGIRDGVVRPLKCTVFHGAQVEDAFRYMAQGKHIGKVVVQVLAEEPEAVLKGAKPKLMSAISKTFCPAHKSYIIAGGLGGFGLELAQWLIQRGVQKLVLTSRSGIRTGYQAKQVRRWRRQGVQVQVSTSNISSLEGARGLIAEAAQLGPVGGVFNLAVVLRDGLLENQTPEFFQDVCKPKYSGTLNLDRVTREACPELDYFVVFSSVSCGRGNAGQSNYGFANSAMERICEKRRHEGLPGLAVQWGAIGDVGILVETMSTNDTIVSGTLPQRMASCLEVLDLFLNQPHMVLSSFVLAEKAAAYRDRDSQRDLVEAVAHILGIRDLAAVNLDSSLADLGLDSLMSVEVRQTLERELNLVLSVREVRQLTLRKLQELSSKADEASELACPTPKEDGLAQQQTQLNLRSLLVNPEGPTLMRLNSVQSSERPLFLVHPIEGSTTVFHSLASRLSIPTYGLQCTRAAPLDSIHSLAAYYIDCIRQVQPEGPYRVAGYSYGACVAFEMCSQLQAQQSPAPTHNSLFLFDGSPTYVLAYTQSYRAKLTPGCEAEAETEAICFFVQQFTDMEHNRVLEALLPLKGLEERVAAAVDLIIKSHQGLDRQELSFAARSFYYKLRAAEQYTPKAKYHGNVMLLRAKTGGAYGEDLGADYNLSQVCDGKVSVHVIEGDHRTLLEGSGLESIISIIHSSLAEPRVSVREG

`Cc1cc(NC(=O)C(=O)O)cc(C)c1Oc1ccc(O)c2c1CCC2`: the outcome in test [1], in [2], in test [3], in test [4], in test [6] and in test [8] was inactive. Besides, the compound was classed as inactive in [9], in test [10], in test [11], in test [12], in test [13] and in [14]. Also, the compound was called inactive in test [15] and in test [16]. Besides, the AC50 in test [5] was 0.303 µM (active); in test [7], 0.0026 µM (active).
For the compound `O=C(O)Cc1ccccc1Nc1c(Cl)cccc1Cl`, the result in test [1], in [2], in test [3], in [4], in test [5] and in test [6] was inactive. Besides, the compound was called inactive in [8], in test [10], in [11], in [13], in test [14] and in test [15]. In addition, the compound was classed as inactive in test [16]. Moreover, the AC50 in test [7] is 76.4 µM (active); in [12] it was 6.67 µM (active); in [17], 13 µM (active).
In the case of `C[C@]12C=CC(=O)C=C1CC[C@@H]1[C@@H]2C(=O)C[C@@]2(C)[C@H]1CC[C@]2(O)C(=O)CO`, the result in test [1], in test [2], in test [5], in test [6], in test [18] and in test [8] was inactive. Moreover, the outcome in test [10], in test [11], in test [13], in test [14], in test [15] and in [16] was inactive. The AC50 in test [4] is 12.3 µM (active); in test [12], 50 µM (active); in [17], 50 µM (active).
In the case of `CC(=O)C(C)=CC1C(C)=CCCC1(C)C` (centres undefined), the compound was classed as inactive in test [1], in test [2], in test [3], in test [4], in test [5] and in test [6]. For the same compound, the compound was classed as inactive in test [7], in test [18], in test [8], in test [10], in test [11] and in test [12]. Also, the compound was classed as inactive in test [13], in test [14], in test [17], in [15] and in test [16].
